According to PubChem BioAssay (Tox21):
Inconclusive results are not listed. Active and inactive are the calls of the source. Calls come from the whole dose curve; as a rule, active = well fitted activation curve with a large enough effect in the signal ratio in the repeat runs (not every such curve was filed as active); inconclusive = weak or mixed curves, or effect the other way; inactive = flat fitted curve, though single readings scatter; the % refers to the signal ratio.

Molecular target: Bile acid receptor (Homo sapiens) (UniProt Q96RI1)
Assay: qHTS assay to identify small molecule agonists of the farnesoid-X-receptor (FXR) signaling pathway (AID 743220)
Settings: HEK293T FXR-UAS-bla, beta-lactamase FRET ratio, 16 h; series mostly up to 62.6 µM; activation: at the top concentration
From the text: National Center for Advancing Translational Sciences [NCATS]
NIH Chemical Genomics Center [NCGC]
U.S. Environmental Protection Agency [EPA]
National Institutes of Environmental Health Sciences [NIEHS]
National Toxicology Program [NTP]
U.S. Food and Drug Administration [FDA]
The farnesoid-X-receptor (FXR), a nuclear hormone receptor, is highly expressed in liver, intestine, kidney and adrenal cortex. Natural ligands of FXR are the bile acids (Cholic acid, Chenodeoxy cholic acid etc). FXR is an important regulator of diverse metabolic pathways, including the bile acid homeostasis, lipid and glucose metabolisms. FXR regulates the expression of target genes by binding either as a monomer or as a heterodimer with the retinoid X receptor (RXR). Numerous studies have reported that FXR exerts protective function during cholestasis, diabetes, liver regeneration, and cancer. To identify compounds that activate FXR signaling, GeneBLAzer FXR-UAS-bla HEK 293T cell line (Invitrogen, Carlsbad, CA) containing a beta-lactamase reporter gene under the control of a UAS response element was used to screen the Tox21 10K compound library.
Tox21 Assay Protocol Summary:
FXR-bla cells were dispensed at 5000 cells/5uL/well in 1536-well black wall/clear bottom plates using a Multidrop Combi (Thermo Fisher Scientific, Waltham, MA) dispenser. After the assay plates were incubated at 37C and 5% CO2 for 5 h, 23 nL of compounds dissolved in DMSO, positive controls or DMSO only was transferred to the assay plate by a Pintool station (Kalypsys, San Diego, CA). The assay plates were incubated at 37C for 16 h. After 1 uL of LiveBLAzerTM B/G FRET substrate was added using a Bioraptr Flying Reagent Dispenser (FRD) workstation (Beckman Coulter, Indianapolis, IN), the plates were incubated at room temperature for 2 h, and fluorescence intensity was measured by an Envision plate reader (PerkinElmer, Shelton, CT).
% is set by controls: 0 for no effect and ±100 for the full control effect; potency is the fitted concentration of half-maximal effect.

Bile acid receptor (Homo sapiens), sequence (Q96RI1 whole entry, looked up): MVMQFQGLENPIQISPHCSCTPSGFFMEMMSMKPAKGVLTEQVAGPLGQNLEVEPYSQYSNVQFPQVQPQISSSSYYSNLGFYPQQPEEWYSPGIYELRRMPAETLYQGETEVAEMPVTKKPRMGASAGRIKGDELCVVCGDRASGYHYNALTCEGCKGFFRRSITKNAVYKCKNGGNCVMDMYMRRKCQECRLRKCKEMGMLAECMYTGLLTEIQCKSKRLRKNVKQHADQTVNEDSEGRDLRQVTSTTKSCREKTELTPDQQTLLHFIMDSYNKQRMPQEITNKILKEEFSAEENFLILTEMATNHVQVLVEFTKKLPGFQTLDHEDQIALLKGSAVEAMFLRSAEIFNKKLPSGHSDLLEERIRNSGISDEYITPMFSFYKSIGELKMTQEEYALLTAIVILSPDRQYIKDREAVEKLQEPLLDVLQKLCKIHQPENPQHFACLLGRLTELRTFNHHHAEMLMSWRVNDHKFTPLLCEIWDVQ

Row | SMILES | activation | Potency
1 | Nc1nc(-c2ccc([N+](=O)[O-])cc2)cs1 | -3.38% [at 81.1 µM] (inactive) | –
2 | O[C@@H](CNC[C@H](O)[C@H]1CCc2cc(F)ccc2O1)[C@@H]1CCc2cc(F)ccc2O1 | -1.83% (inactive) | –
3 | Cc1oc(=O)oc1COC(=O)[C@@H]1N2C(=O)[C@@H](NC(=O)[C@H](N)c3ccccc3)[C@H]2SC1(C)C | -1.56% (inactive) | –
4 | CC1CCc2nccnc21 (stereo not given) | -0.51% (inactive) | –
5 | COc1cc(NCc2ccc3nc(N)nc(N)c3c2C)cc(OC)c1OC | 2.85% (inactive) | –
6 | c1ccc(CCCc2ccncc2)cc1 | – | 49 µM (active)
7 | ClC1=C(Cl)C1(Cl)Cl | 0.0077% [at 81.1 µM] (inactive) | –
8 | CSCC[C@H](NC(=O)[C@H](Cc1c[nH]c2ccccc12)NC(=O)CCNC(=O)OC(C)(C)C)C(=O)N[C@@H](CC(=O)O)C(=O)N[C@@H](Cc1ccccc1)C(N)=O | 3.34% (inactive) | –
9 | CC(C)(C)C(O)/C=C/c1ccc2c(c1)OCO2 (stereo not given) | 0.776% (inactive) | –
10 | CCCCCCCCCCCCCOC(=O)CCSCCC(=O)OCCCCCCCCCCCCC | 0.685% [at 29.1 µM] (inactive) | –
11 | Cc1cccc(C)c1NC(=O)c1cc(S(N)(=O)=O)c(Cl)cc1O | 0.202% (inactive) | –
12 | Cc1cc([N+](=O)[O-])ccc1N | 2.45% (inactive) | –
13 | c1ccc(CNc2ncnc3c2ncn3C2CCCCO2)cc1 (stereo not given) | -0.228% (inactive) | –
14 | O=c1[nH]c2cc(C(F)(F)F)c(N3CCOCC3)cc2n(CP(=O)(O)O)c1=O | 2.76% (inactive) | –
15 | CC1=C2[C@@H]([C@H](C)CC[C@H]2/C=C(\C)C(=O)O)[C@H](O)C1 | -1.18% (inactive) | –
16 | C1=CCC2CC=CC2C1 (stereo not given) | -0.946% (inactive) | –
17 | O=C(O)CCS | 1.71% [at 81.1 µM] (inactive) | –
18 | CC(C)OC(=O)c1ccccc1C(=O)OC(C)C | 0.616% (inactive) | –
19 | CCCCCCC(O)CCOC(C)=O (stereo not given) | 2.78% [at 232 µM] (inactive) | –
20 | CCCCCCCC(=O)OCCCCCC | 1.15% (inactive) | –

Row | SMILES | activation | Potency
21 | COc1cc(NS(=O)(=O)c2ccc(N)cc2)nc(C)n1 | -0.234% (inactive) | –
22 | O=[N+]([O-])c1ccc2ncccc2c1 | 1.7% (inactive) | –
23 | C=C(C)C(=O)OCCC(F)(F)C(F)(F)C(F)(F)C(F)(F)C(F)(F)C(F)(F)F | 0.413% (inactive) | –
24 | CCc1ccc(C)cc1 | -0.805% (inactive) | –
25 | CN1CCCN(C(c2ccccc2)c2ccc(Cl)cc2)CC1 (stereo not given) | -2.51% (inactive) | –
26 | CCCCCCCC(=O)Oc1c(Br)cc(C#N)cc1Br | -3.61% (inactive) | –
27 | O=C(CCS)OCC(COC(=O)CCS)(COC(=O)CCS)COC(=O)CCS | 0.661% (inactive) | –
28 | Cc1ccc(Nc2c(F)cccc2Cl)c(CC(=O)O)c1 | 2.9% (inactive) | –
29 | C1CCCCC1 | -2.81% [at 81.1 µM] (inactive) | –
30 | CCN(CC)C(=O)N1CCN(C)CC1 | 0.297% (inactive) | –
31 | O=C(O)CCC(=O)c1ccc(-c2ccccc2)cc1 | -3.62% (inactive) | –
32 | Cc1ccc2c(c1[N+](=O)[O-])C(=O)c1ccccc1C2=O | -0.306% (inactive) | –
33 | Nc1ccc(S(=O)(=O)NCc2ccccc2)cc1 | -4.37% (inactive) | –
34 | CC(O)Cn1cnc2c1c(=O)n(C)c(=O)n2C (stereo not given) | -3.58% (inactive) | –
35 | CC(C)(C)C1(CCc2ccc(Cl)cc2)CO1 (stereo not given) | -0.0905% (inactive) | –
36 | CSSc1ccoc1C | 0% (inactive) | –
37 | O=C(O)c1ccc(O)cc1O | -0.472% [at 81.1 µM] (inactive) | –
38 | CC(C)COC(=O)c1ccc(O)cc1 | 1.19% (inactive) | –
39 | CCC(CO)(CO)[N+](=O)[O-] | -2.07% (inactive) | –
40 | CC(=O)Oc1cccc(O)c1 | 1.05% (inactive) | –
